Source: PubChem BioAssay (NCI)
About 83,000 compounds went through this panel and 20% of them were active in at least one assay; those are over-represented in the sample as a whole.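 Method: cells in 96-well plates; compound added at one concentration; 48 h incubation; percent growth measured; values under 10 scored active.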 A number with no mark means an inactive call. The source made the active and inactive calls.

What follows are molecules tested on MDA-MB-468 breast (assay: NCI-60 one-dose screen, 48 h (100 = growth as untreated, 0 = no growth, -100 = all killed)). Details: 10 µM unless noted.
With `NCCNc1nc2ccccc2c2c(=O)c3cc(F)ccc3sc12` the growth was 67.2%. For `O=C(Cc1ccc(-c2ccc(OCCN3CCOCC3)cc2)cn1)NCc1ccccc1`, the growth was -17% (active). With `CCCCCCCCCCCCSC(=N)N` the growth was -58.5% (active). With `CC(=O)C1=C(O)C=C2Oc3c(C(=O)/C=C/c4cc(Cl)cc(Cl)c4)c(O)c(C)c(O)c3[C@]2(C)C1=O` the growth was -41.7% (active). For `CCCCCc1ccc(C)cc1OC(=O)CCl`, the growth was 110%. For `CC1(O)CCCCC1O` (stereo unspecified), the growth was 108%. `COc1ccc(/C(C)=C(\c2ccc(Cl)cc2)c2ccc(OCCN(C)C)cc2)cc1F` gave a growth of 66.2%. Work on `CCc1c(C)c2cc3c(c(C)c2oc1=O)OCC(=O)N3` yielded a growth of 69.4%. `COc1ccc(Nc2[nH]n3c(=O)cc(-c4ccccc4)nc3c2C(=O)Nc2ccc(C)cc2)c(OC)c1` was tested, and the growth was 58.6%. `COc1ccc2c(c1)/C(=C/c1sc(=S)n(Cc3ccco3)c1O)C=N2` was tested, and the growth was 3.03% (active). With `N#C/C(=C\c1ccc(-c2ccccc2F)o1)c1nc(-c2ccco2)cs1` the growth was -11% (active). For `O=C1CNC(c2ccccc2)C(c2ccccc2)N1` (stereo unspecified), the growth was 93.1%. `COc1ccc(-c2nn(-c3cccc(NC(=O)Nc4cc(C(F)(F)F)cc(C(F)(F)F)c4)c3)cc2-c2ccncc2)cc1Cl` showed a growth of 17.7%. `Nc1c(C(=O)Nc2ccncc2)sc2nc3c(cc12)CCCCC3` gave a growth of 54.2%. For `CCOC(=O)c1ccc2c(c1)[n+](=O)c(C(C)=O)c(C(F)(F)F)n2[O-]`, the growth was -37% (active). Work on `C#CCOc1ccccc1/C=N/Nc1nc(-c2ccc(Cl)cc2)cs1` yielded a growth of 95.6%. For `NS(=O)(=O)c1ccc(Nc2nc(N/N=C/c3ccccn3)nc(Nc3ccccc3)n2)cc1`, the growth was -29.7% (active). For `COc1ccc(-c2nc(SCCC(C)C)nc(N/N=C(/C)c3ccc(C)cc3)c2C#N)cc1`, the growth was 105%. `C[C@H](c1nc2ccc(C#N)cc2[nH]1)[C@H]1CC[C@H]2[C@@H]3CCC4=CC(=O)CC[C@]4(C)[C@H]3CC[C@]12C` showed a growth of 15.6%. In the case of `O=C(NCCNc1nccc(-c2c(-c3cccc(O)c3)nc3sccn23)n1)c1ccccc1`, the growth is reported as 54.7%. `Fc1cccc(CNc2c3ccccc3nc3ccccc23)c1` was tested, and the growth was 0.607% (active). `O=[N+]([O-])c1ccccc1/C=N\NC(=S)N/N=C/c1ccccc1[N+](=O)[O-]` gave a growth of 30.7%. With `Cc1cccc(C)c1NCc1nnc(-c2ccc(O)cc2)o1` the growth was 96.2%. `c1ccc(-c2nnc(Nc3nnc(-c4ccccc4)s3)s2)cc1` gave a growth of 107%. `Cc1cc(=O)[nH]c(=O)n1Cc1cn(-c2c3ccccc3nc3ccccc23)nn1` was tested, and the growth was -66.7% (active). With `COc1c2c(cc3c1C(=O)N[C@@H]1[C@@H](O)[C@@H](O)[C@H](O)C[C@@H]31)OCCO2` the growth was 93.1%.
